This passage reports normalized growth results from PubChem BioAssay AID1159580 (chemical genetic matrix, 2015).

The nature of this assay: chemical genetic growth profiling, strain panel (AID 1159580).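 Also: tested at 20 µM; growth read once vehicle control cultures reached saturation at 30 °C; 1 = growth at the plate median or of vehicle wells; lower values mean less growth of the strain.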 The note with it: S. cerevisiae deletion strains, growth OD.

Out of some 5,500 compounds screened, about 2,000 (36%) were called active. Not shown: some 18% with an inconclusive outcome. The list shows a part of the results. Unmarked numbers belong to inactive results. Rule as the data show it: active = normalized growth mostly below about 0.91 (no sharp cut-off); inconclusive = no clear call, values can overlap the other calls; inactive = mostly above about 0.92.

`CC(C)[C@@H]1NC(=O)[C@H](CCCCN)NC(=O)[C@@H](Cc2c[nH]c3ccccc23)NC(=O)[C@H](Cc2ccc(O)cc2)NC(=O)[C@H](C)N(C)C(=O)[C@H](Cc2ccccc2)NC1=O`: the normalized growth (locus YAL040C, strain CLN3, stronger effect = lower value) is 0.981; the normalized growth (locus YCL061C, strain MRC1 (second series), stronger effect = lower value) is 0.988; the normalized growth (locus YDR363W, strain ESC2, stronger effect = lower value) is 0.995; the normalized growth (locus YER002W, strain NOP16, stronger effect = lower value) was 1.01; the normalized growth (locus YMR263W, strain SAP30, stronger effect = lower value) was 0.994; the normalized growth (locus YMR307W, strain GAS1, stronger effect = lower value) was 0.879 (active). The normalized growth was 0.988 (locus YNL175C, strain NOP13, stronger effect = lower value); 0.988 (locus YNL197C, strain WHI3, stronger effect = lower value); 1 (locus YNL224C, strain SQS1, stronger effect = lower value); 0.984 (locus YNL322C, strain KRE1, stronger effect = lower value); 0.989 (locus YOR083W, strain WHI5 (second series), stronger effect = lower value).
